Test results from PubChem BioAssay AID624273 (Broad Institute, 2012).
Screen size: about 1,000 compounds; about 230 (23%) were called active. Another 1% or so got no clear call; they are omitted. The rule behind the calls is not given here. The list shows a part of the results. Results with a measured potency or affinity are listed apart.

target: Long-chain-fatty-acid--AMP ligase FadD28 (Mycobacterium tuberculosis (strain ATCC 25618 / H37Rv)) (UniProt P9WQ59); assay: inhibitors of FadD28 bisubstrate probe binding, dose response, biochemical, fluorescence polarization, cherry-pick (AID 624273); conditions: series mostly up to 50 µM
Sequence (P9WQ59 whole entry, looked up): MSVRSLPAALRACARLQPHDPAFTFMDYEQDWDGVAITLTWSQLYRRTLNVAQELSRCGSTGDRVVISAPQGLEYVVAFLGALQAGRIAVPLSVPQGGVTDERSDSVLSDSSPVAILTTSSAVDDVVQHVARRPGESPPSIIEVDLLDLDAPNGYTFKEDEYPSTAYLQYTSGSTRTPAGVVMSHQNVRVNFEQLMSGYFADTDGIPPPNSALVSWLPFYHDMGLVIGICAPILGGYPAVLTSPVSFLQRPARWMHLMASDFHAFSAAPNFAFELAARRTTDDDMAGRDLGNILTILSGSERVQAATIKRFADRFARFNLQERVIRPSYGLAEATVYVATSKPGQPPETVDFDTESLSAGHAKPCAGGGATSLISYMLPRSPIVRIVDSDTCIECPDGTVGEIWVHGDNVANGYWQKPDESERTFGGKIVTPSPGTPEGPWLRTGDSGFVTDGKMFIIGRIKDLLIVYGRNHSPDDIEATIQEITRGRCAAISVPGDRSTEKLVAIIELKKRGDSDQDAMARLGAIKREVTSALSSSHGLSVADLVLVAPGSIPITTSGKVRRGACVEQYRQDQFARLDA

Question: With NNC(=O)C1CCCn2c1nc1sc3c(c1c2=O)CCCC3 (centres undefined) as the compound, how does the outcome read?
Answer: inactive

Question: Which outcome does the source give for Cc1ccc(C(=O)NCCSCc2ccc(Cl)cc2Cl)cc1[N+](=O)[O-] here?
Answer: inactive

Question: How did the outcome turn out when Cc1ccc(CSCCNC(=O)/C=C/c2ccccc2Cl)cc1 was run?
Answer: inactive

Question: COc1ccc(CNC(=O)c2ccc(Cl)c(S(=O)(=O)N3CCCCCC3)c2)cc1 was tested. Which outcome did it give?
Answer: inactive

Question: With COc1ccc(CCNC(=O)c2ccc(CNS(=O)(=O)c3cccc(Cl)c3)cc2)cc1OC as the compound, how does the outcome read?
Answer: inactive

Question: For Cc1ccc(CSCCNC(=O)c2ccc(NS(C)(=O)=O)cc2)cc1, which outcome is on record?
Answer: inactive

Question: How did the outcome turn out when O=C(CSc1ccc(Cl)cc1)N1CCOCC1 was run?
Answer: inactive

Question: For COc1ccc(C(=O)NCCSCc2ccc(C)cc2)cc1, which outcome is on record?
Answer: inactive

Question: Which outcome does the source give for Brc1ccc(Sc2cnc3ccccc3n2)cc1 here?
Answer: inactive

Question: For C=CCSc1nnc2nc3c(nn12)c1cc(C)ccc1n3CC=C, which outcome is on record?
Answer: inactive

Question: For COC(=O)CC1C(=O)NCCN1C(=O)c1ccc(S(=O)(=O)N2CCOCC2)cc1 (centres undefined), which outcome is on record?
Answer: inactive

Question: Which outcome does the source give for COc1ccc(CCNC(=O)c2ccc(CNS(=O)(=O)c3ccc(C(C)(C)C)cc3)cc2)cc1OC here?
Answer: inactive

Question: With COc1ccc(C(=O)NCc2ccc(C)cc2)cc1S(=O)(=O)N1CCCc2ccccc21 as the compound, how does the outcome read?
Answer: inactive

Question: COc1ccc(C(=O)Nc2ccc(C)cn2)cc1S(=O)(=O)N1CCCc2ccccc21 was tested. Which outcome did it give?
Answer: inactive

Question: How did the outcome turn out when CC1(c2ccc(OC(F)F)cc2)NC(=O)N(CC(=O)NC2CCCC2)C1=O (centres undefined) was run?
Answer: inactive

Question: Which outcome does the source give for CC(C)CCNc1nc(N2CCCC2)c2c(c1C#N)CCN(C)C2 here?
Answer: inactive

Question: For CN(c1ccccc1)S(=O)(=O)c1ccc(NC(=O)CC(=O)c2ccccc2)cc1, which outcome is on record?
Answer: inactive

Question: O=C(CCNC(=O)c1ccc([N+](=O)[O-])cc1)Nc1ccccc1N1CCOCC1 was tested. Which outcome did it give?
Answer: inactive

Question: For CCN(CC)S(=O)(=O)c1cc(NC(=O)c2cc([N+](=O)[O-])ccc2N2CCOCC2)ccc1C, which outcome is on record?
Answer: inactive

Question: For O=C(NNC(=O)c1ccc(Cl)c([N+](=O)[O-])c1)c1ccncc1, which outcome is on record?
Answer: inactive

Question: Cc1ccc(NC(=O)c2cc([N+](=O)[O-])ccc2N2CCOCC2)cc1C was tested. Which outcome did it give?
Answer: inactive

Question: How did the outcome turn out when O=C1C=C(O)CC(c2ccco2)C1 (centres undefined) was run?
Answer: inactive

Question: Which outcome does the source give for CC(=O)C1=C(C)NC(SCC(=O)c2ccc(F)cc2)=C(C#N)C1c1ccco1 (centres undefined) here?
Answer: inactive

Question: Which outcome does the source give for COc1ccc(NC(=O)Nc2ccc3c(c2)C(=O)N([C@H](C)CO)C[C@H](C)[C@@H](CN(C)S(=O)(=O)c2ccc(OC)cc2)O3)cc1 here?
Answer: inactive

Question: For CCN(CC)CCCNC(=O)C1c2ccccc2C(=O)N(C)C1c1ccc(OC)cc1 (centres undefined), which outcome is on record?
Answer: inactive

Question: How did the outcome turn out when COc1ccc(/C(N)=N/OC(=O)c2c(-c3ccccc3Cl)noc2C)cc1OC was run?
Answer: inactive

Question: With CCOc1cc(/C=C2\SC(=O)N(CC(=O)Nc3ccccc3F)C2=O)cc([N+](=O)[O-])c1O as the compound, how does the outcome read?
Answer: inactive

Question: How did the outcome turn out when O=C1/C(=C\c2cc([N+](=O)[O-])ccc2O)SC(=S)N1Cc1ccc(Cl)cc1 was run?
Answer: inactive

Question: Which outcome does the source give for O=C(CNC(=O)c1nc[nH]c1C(=O)NCC(=O)OCc1ccccc1)OCc1ccccc1 here?
Answer: inactive

Question: COc1ccc(OC)c2[nH]c(=O)c(CCNS(=O)(=O)c3ccc(Cl)cc3)cc12 was tested. Which outcome did it give?
Answer: inactive

Question: For Cc1cccc(C(=O)NCC(=O)OCc2nc(N)nc(Nc3ccccc3C)n2)c1, which outcome is on record?
Answer: inactive

Question: O=C(O)CCCc1nc(-c2ccccc2)no1 was tested. Which outcome did it give?
Answer: inactive

Question: For CCOc1cc(/C=C2\N=C(SC)SC2=O)cc([N+](=O)[O-])c1OC(C)=O, which outcome is on record?
Answer: inactive

Question: Which outcome does the source give for CCC(C)OC(=O)C1=C(C)NC(=O)CC1c1ccccc1OC (centres undefined) here?
Answer: inactive

Question: With Cc1ccc(/C=C/C(=O)C2C(=O)c3ccccc3C2=O)cc1 as the compound, how does the outcome read?
Answer: inactive

Question: How did the outcome turn out when Cc1noc(C)c1C(=O)NCc1ccccc1Br was run?
Answer: inactive

Question: O=C(NNC1CC(=O)N(c2ccc(Br)cc2)C1=O)c1cccnc1 (centres undefined) was tested. Which outcome did it give?
Answer: inactive

Question: With O=C(O)c1ccc(N=C2SCC(=O)N2Cc2ccccc2)cc1 as the compound, how does the outcome read?
Answer: inactive

Question: With O=C1CC(C(=O)Nc2ccc(Br)cc2)S/C(=N\N=C\c2ccco2)N1 (centres undefined) as the compound, how does the outcome read?
Answer: inactive

Question: For CN(C)S(=O)(=O)c1cc(NC(=O)CSc2ncc(C(F)(F)F)cc2Cl)ccc1Cl, which outcome is on record?
Answer: inactive

Question: COc1cccc(NC(=S)/C(=C(\[O-])c2cc(C)n(-c3ccccc3F)c2C)[n+]2ccc(N(C)C)cc2)c1 was tested. Which outcome did it give?
Answer: inactive

Question: For O=C(c1cc2cc(Cl)ccc2[nH]1)N1CCCCC1, which outcome is on record?
Answer: inactive

Question: With C/C(=N\N=C(/N)SC1CC(=O)N(c2ccc(Br)cc2)C1=O)c1cccs1 (centres undefined) as the compound, how does the outcome read?
Answer: inactive

Question: Which outcome does the source give for CCN(CC)c1ccc(/C=N/NC(=O)Cc2cccs2)c(O)c1 here?
Answer: inactive

Question: With C[C@H](CO)N1C[C@H](C)[C@H](CN(C)S(=O)(=O)c2cccs2)Oc2ccc(NC(=O)Nc3ccc4c(c3)OCO4)cc2CC1=O as the compound, how does the outcome read?
Answer: inactive

Question: For Cc1ccc(-n2ncc3c(=O)[nH]c(SCC(=O)N4CC(=O)Nc5ccccc54)nc32)cc1, which outcome is on record?
Answer: inactive

Question: For O=C(Cc1ccccc1[N+](=O)[O-])OCC(=O)c1c[nH]c2ccccc12, which outcome is on record?
Answer: inactive

Question: Which outcome does the source give for COc1ccc(S(=O)(=O)NCC2CCCN(Cc3cn(C)nc3C)C2)cc1 (centres undefined) here?
Answer: inactive

Question: Which outcome does the source give for O=C(Cn1cc2c(n1)CCCC2)Nc1cc(-c2cccc(Cl)c2)no1 here?
Answer: inactive

Question: How did the outcome turn out when COc1ccc(-c2nc3ccccc3c(=O)n2CCCN2CCOCC2)cc1 was run?
Answer: inactive

Question: CCCCOc1[nH]c2nc(-c3ccco3)n(Cc3ccco3)c(=N)c2c1C#N was tested. Which outcome did it give?
Answer: inactive

Question: For COC(=O)c1sc(NC(C)=O)c(C(=O)OC)c1C, which outcome is on record?
Answer: inactive

Question: O=C1NN(c2ccc(Cl)c(Cl)c2)C(=O)/C1=C/c1ccc(-c2ccccc2C(=O)O)o1 was tested. Which outcome did it give?
Answer: inactive

Question: O=[N+]([O-])c1ccc2[nH]c(=S)sc2c1 was tested. Which outcome did it give?
Answer: inactive

Question: For Clc1cccc(/C=N/N2CCN(Cc3ccccc3)CC2)c1, which outcome is on record?
Answer: inactive

Question: With O=C(Nc1cnc2sccn2c1=O)c1ccccc1Cl as the compound, how does the outcome read?
Answer: inactive

Question: CC1=NN(c2ccc([N+](=O)[O-])cc2)C(=O)C1 was tested. Which outcome did it give?
Answer: inactive

Question: How did the outcome turn out when Cc1ccc(-n2nnnc2SCC(=O)Nc2nc(-c3ccc(F)cc3)cs2)cc1C was run?
Answer: inactive

Question: Which outcome does the source give for COc1ccccc1CO/N=C/NC(=O)c1c(OC)ccnc1Oc1ccc(F)cc1 here?
Answer: inactive

Question: Which outcome does the source give for COCCNC(=O)C1CC(=O)N(c2ccc(OC)cc2)C1c1ccc(OC)cc1 (centres undefined) here?
Answer: inactive

Question: CCCOC(=O)c1ccc(NC(=O)c2cc(OC)c(OC)c(OC)c2Br)cc1 was tested. Which outcome did it give?
Answer: inactive

Question: CCOc1cc(C2NC(=O)NC(C)=C2C(=O)OCC2CCCCC2)ccc1O (centres undefined) was tested. Which outcome did it give?
Answer: inactive

Question: How did the outcome turn out when Cc1cccc(NC(=O)CN2C(=O)N/C(=C/c3ccc(C)s3)C2=O)c1 was run?
Answer: inactive

Question: For COc1ccc(/C=C2/NC(=O)N(CC(=O)Nc3cccc(C)c3)C2=O)cc1O, which outcome is on record?
Answer: inactive
